The subject of this assay is MDA-MB-468 breast. Description: NCI-60 one-dose screen, 48 h (100 = growth as untreated, 0 = no growth, -100 = all killed).

“And” between values parts separate entries of the source, which are not always exact repeats. Equal entries are not always repeated. This is part of a sample that, as a whole, favours compounds with a hit. Of some 83,000 tested, about 20% had one in any assay.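 Results are percent growth after 48 hours of single-concentration exposure. 100 means growth as in untreated cells, lower positive values show inhibition; negative values down to -100 show cell death.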 Values without a mark were called inactive. The source made the active and inactive calls. Rule for the calls: active = growth percent below 10; inactive = the rest.

As for `CC[C@H](C)[C@H](NC(=O)[C@H]1CCCCN1C)C(=O)N(C)[C@H](C[C@@H](OC(C)=O)c1nc(C(=O)NC23C4C5C2C2C3C4C52C(=O)OC)cs1)C(C)C` (some centres not stated), the growth (10 µM unless noted) was -2.75% (active).

For `C[C@@H]1CCC2[C@@H](C)[C@H](OC(=O)CCC(=O)NCCNC(=O)Cc3cc(=O)oc4cc(N(C)C)ccc34)O[C@@H]3O[C@]4(C)CC[C@@H]1C23OO4` (some centres not stated), the growth (10 µM unless noted) is 63.7%.

In the case of `COc1ccc(/C=C\c2cc(OC)c(OC)c(OC)c2)cc1OCC(=O)Nc1nc2ccc(F)cc2s1`, the growth (10 µM unless noted) is 37.3%.

As for `CC(=O)OC1C(OC/C2=C/C3[C@@H](C(C)C)CC=C(C)[C@@H]3CC(OC(=O)/C=C/c3cn(C)cn3)[C@]3(C)C=C[C@@]2(O)O3)OCC(O)C1O` (some centres not stated), the growth (10 µM unless noted) was -19.2% (active).

For `C/C(=C\c1ccn(-c2ccc(N)cc2F)n1)[C@@H]1C[C@@H]2O[C@]2(C)CCC[C@H](C)[C@H](O)[C@@H](C)C(=O)C(C)(C)[C@@H](O)CC(=O)O1`, the growth (10 µM unless noted) was 8.6% (active).

On to `O=C(Cc1ccccc1)NC(O)C(Cl)(Cl)Cl` (configuration not stated), for which the growth (10 µM unless noted) is 104%.

`O=S(OO)c1cc(Cl)c(O)c(Cl)c1` (configuration not stated): the growth (10 µM unless noted) is 112%.

Turning to `CCN1C(=O)C(=C/C=C/c2ccccc2)C(=O)N(CC)C1=O`, the growth (10 µM unless noted) is 93.1%.

For the molecule `COc1ccc(OC)c(/C=C/[N+](=O)[O-])c1`, the growth (10 µM unless noted) is -59.3% (active).

Consider `COc1cc(C=C2c3ccccc3C(=O)c3ccccc32)ccc1OCCCCOc1cc2c(cc1OC)C(=O)N1CCCC1C=N2` (configuration not stated), for which the growth (10 µM unless noted) is -75.4% (active).

With `Cc1c(C)c(N)c(C)c(C)c1N`, the growth (10 µM unless noted) was 61.7%.

Take `C[C@]12CCc3sc(-c4ccccc4O)nc3C1=CC[C@@H]1[C@@H]2CC[C@]2(C)C(=O)CC[C@@H]12`: the growth (10 µM unless noted) was 106%.

`CC12CCC3C(CCC4Cc5[nH]c6ccccc6c5CC43C)C1CCC2O` (configuration not stated): for the setting “10 µM unless noted”, the growth is 29.3%.

As for `O=S1(=O)OCCO1`, the growth (10 µM unless noted) was 98.2%.

Take `COc1cc2c(c(OC)c1OC)-c1ccc(O)c(=O)cc1[C@@H](NC(C)=O)CC2`: the growth (10 µM unless noted) is 62.8%.

For the molecule `COC(=O)CCP(CCC(=O)OC)c1ccccc1`, the growth (10 µM unless noted) is 105%.

`CC[C@H](C)[C@H](NC(=O)[C@H]1CCCCN1C)C(=O)N(C)[C@H](C(=O)NC12CC(C(=O)N[C@@H](Cc3ccccc3)C[C@H](C)C(=O)OC)(C1)C2)C(C)C`: the growth (10 µM unless noted) is 116%.

Regarding `CC(C)CCC(=O)O[C@H]1CC[C@H]2[C@@H]3CCC4=CC(=O)CC[C@]4(C)[C@H]3CC[C@]12C`, the growth (10 µM unless noted) is 102%.

Take `CC(Oc1ccc(-c2ccccc2)cc1)C(=O)O` (configuration not stated): the growth (10 µM unless noted) was 94.4%.

Turning to `CN1C(=O)[C@]23SSC1(C)C(=O)N2[C@H]1Nc2ccccc2C1([C@@]12c4ccccc4N[C@@H]1N1C(=O)C4(C)SS[C@]1(C(=O)N4C)[C@H]2O)[C@@H]3O` (some centres not stated), for the setting “10 µM unless noted”, the growth is -88.9% (active).

Consider `COC1[C@@H]2C[C@H]3C(C)(C)O[C@@](C/C=C(/C)C(=O)O)(C2=O)[C@]32Oc3c(CC=C(C)C)c4c(c(O)c3C(=O)[C@H]12)C=CC(C)(C)O4` (some centres not stated), for which the growth (10 µM unless noted) is -65.2% (active).

On to `NC1CN2CCC1CC2` (configuration not stated), for which the growth (10 µM unless noted) is 108%.

Turning to `Nc1ccc2c(c1)Cc1cc(N)ccc1-2`, the growth (10 µM unless noted) is 67.3%.

`Cc1ccc(NC2=N[C@]34CC(=O)CC[C@]3(C)[C@H]3CC[C@]5(C)C(=O)CC[C@H]5[C@@H]3C[C@@H]4S2)c(C)c1`: the growth (10 µM unless noted) is 17%.

For `COc1cc(C2=NN(c3ccccc3)C(c3sc(N(CCCl)CCCl)nc3Cl)C2)cc(OC)c1OC` (configuration not stated), the growth (10 µM unless noted) is 87.9%.

Consider `COc1ccc(C/C(C)=C(\c2ccc(OCCN3CCOCC3)cc2)c2ccc(OC(=O)Cc3ccccc3)cc2)cc1`, for which the growth (10 µM unless noted) was -33.4% (active).

As for `COC(C(=O)[C@@H](O)[C@@H](C)O)[C@@H]1Cc2cc3cc(O[C@H]4C[C@@H](O[C@H]5C[C@@H](O)[C@H](O)C(C)O5)[C@H](O)C(C)O4)c(C)c(O)c3c(O)c2C(=O)[C@H]1O[C@H]1C[C@@H](O[C@H]2C[C@@H](O[C@H]3C[C@@H](O)[C@@H](O)C(C)O3)[C@@H](O)C(C)O2)[C@H](O)C(C)O1` (some centres not stated), the growth (10 µM unless noted) is -41.2% (active).

Regarding `CCn1cnc2c(Nc3cccc(Cl)c3)nc(N[C@@H]3CCCC[C@@H]3N)nc21`, the growth (10 µM unless noted) was -22% (active).

As to `COc1ccc(N)cc1OC`, the growth (10 µM unless noted) is 109%.

With `N#CCCc1ccccc1`, the growth (10 µM unless noted) is 101%.

As to `CN(C)c1ccc([N+](=O)[O-])c([N+](=O)[O-])c1`, the growth (10 µM unless noted) was 110% and 95.6%.

With `CCCCCCCCCCCCCCCC[n+]1ccccc1`, where the note is “10 µM unless noted”, the growth was -33.2% (active) and -13.9% (active).

On to `CCC(=O)OC1CCn2c1nc1c2C(=O)C(C)=C(N2CC2)C1=O` (configuration not stated), for which the growth (10 µM unless noted) is 44.3%.

In the case of `CCCCCCCCCCCCCCCCCC1OC[C@H](COC(=O)O[C@@H](C(=O)O[C@H]2C[C@@]3(O)[C@@H](OC(=O)c4ccccc4)[C@@H]4[C@]5(OC(C)=O)CO[C@@H]5C[C@H](O)[C@@]4(C)C(=O)[C@H](OC(C)=O)C(=C2C)C3(C)C)[C@@H](NC(=O)c2ccccc2)c2ccccc2)O1` (some centres not stated), the growth (10 µM unless noted) is 0.893% (active).

For the molecule `Cc1nc2ccccc2c(=O)n1-c1ccccc1F`, for the setting “10 µM unless noted”, the growth was 105%.

Regarding `CC(C)N=C(NC(C)C)N1CC1`, under “10 µM unless noted”, the growth was 118%.

Turning to `COc1cc2c(cc1OC)[C@@H]1N(CC2)C(=O)c2ccccc2[C@@]1(C)C(=O)O`, the growth (10 µM unless noted) was 103%.

As to `CC1(C)N=C(N)N=C(N)N1c1ccc(CCC(=O)Nc2ccc(S(=O)(=O)F)cc2)cc1`, the growth (10 µM unless noted) was 46.3%.

Turning to `CC(=O)OCC1OC([S-])C(OC(C)=O)C(OC(C)=O)C1OC(C)=O.[Au+].c1ccc(CN2[CH-]N(Cc3ccccc3)C(c3ccccc3)=C2c2ccccc2)cc1`, the growth reads like this: (4.75 µM) -23.8% (active); (10 µM) -41.9% (active).

With `S=C(SSC(=S)N1CCCCC1)N1CCCCC1`, the growth is 98.1% (10 µM) and -62.8% (active) (100 µM).

The values are drawn from PubChem BioAssay (NCI).
